# Reference: the supplement of paper PMC3334620
# Whole data set: some 33,000 sequences, median “E-score (-0.5 to 0.5)” near -0.053, cut for the highest 2% near 0.37. For the sample, the highest values were picked, then their nearest neighbours and some sequences at random.
# Biological target: Hap1 (UniProt P0CE41)
# Experiment: PBM E-score (8-mer binding enrichment) (E-score (-0.5 to 0.5)); higher = stronger / more preferred TF binding
# Details: protein concentration: 200 nM; construct: GST-DNA-binding domain
# Procedure: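 Universal 'all 10-mer' protein binding microarrays (Agilent AMADID 015681) probed with GST-tagged S. cerevisiae TFs (full-length or DBD) made by in vitro transcription/translation (PURExpress), about 100-200 nM. Bound TF was detected with fluorescent anti-GST. Each ungapped 8-mer (which stands for itself and its reverse complement) is scored by the PBM enrichment score (E-score), a modified Wilcoxon-Mann-Whitney statistic from -0.5 to +0.5, computed with the Universal PBM Analysis Suite. Scale: above 0.35 generally sequence-specific binding.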
# Chain of UniProt P0CE41 (P0CE41 whole entry): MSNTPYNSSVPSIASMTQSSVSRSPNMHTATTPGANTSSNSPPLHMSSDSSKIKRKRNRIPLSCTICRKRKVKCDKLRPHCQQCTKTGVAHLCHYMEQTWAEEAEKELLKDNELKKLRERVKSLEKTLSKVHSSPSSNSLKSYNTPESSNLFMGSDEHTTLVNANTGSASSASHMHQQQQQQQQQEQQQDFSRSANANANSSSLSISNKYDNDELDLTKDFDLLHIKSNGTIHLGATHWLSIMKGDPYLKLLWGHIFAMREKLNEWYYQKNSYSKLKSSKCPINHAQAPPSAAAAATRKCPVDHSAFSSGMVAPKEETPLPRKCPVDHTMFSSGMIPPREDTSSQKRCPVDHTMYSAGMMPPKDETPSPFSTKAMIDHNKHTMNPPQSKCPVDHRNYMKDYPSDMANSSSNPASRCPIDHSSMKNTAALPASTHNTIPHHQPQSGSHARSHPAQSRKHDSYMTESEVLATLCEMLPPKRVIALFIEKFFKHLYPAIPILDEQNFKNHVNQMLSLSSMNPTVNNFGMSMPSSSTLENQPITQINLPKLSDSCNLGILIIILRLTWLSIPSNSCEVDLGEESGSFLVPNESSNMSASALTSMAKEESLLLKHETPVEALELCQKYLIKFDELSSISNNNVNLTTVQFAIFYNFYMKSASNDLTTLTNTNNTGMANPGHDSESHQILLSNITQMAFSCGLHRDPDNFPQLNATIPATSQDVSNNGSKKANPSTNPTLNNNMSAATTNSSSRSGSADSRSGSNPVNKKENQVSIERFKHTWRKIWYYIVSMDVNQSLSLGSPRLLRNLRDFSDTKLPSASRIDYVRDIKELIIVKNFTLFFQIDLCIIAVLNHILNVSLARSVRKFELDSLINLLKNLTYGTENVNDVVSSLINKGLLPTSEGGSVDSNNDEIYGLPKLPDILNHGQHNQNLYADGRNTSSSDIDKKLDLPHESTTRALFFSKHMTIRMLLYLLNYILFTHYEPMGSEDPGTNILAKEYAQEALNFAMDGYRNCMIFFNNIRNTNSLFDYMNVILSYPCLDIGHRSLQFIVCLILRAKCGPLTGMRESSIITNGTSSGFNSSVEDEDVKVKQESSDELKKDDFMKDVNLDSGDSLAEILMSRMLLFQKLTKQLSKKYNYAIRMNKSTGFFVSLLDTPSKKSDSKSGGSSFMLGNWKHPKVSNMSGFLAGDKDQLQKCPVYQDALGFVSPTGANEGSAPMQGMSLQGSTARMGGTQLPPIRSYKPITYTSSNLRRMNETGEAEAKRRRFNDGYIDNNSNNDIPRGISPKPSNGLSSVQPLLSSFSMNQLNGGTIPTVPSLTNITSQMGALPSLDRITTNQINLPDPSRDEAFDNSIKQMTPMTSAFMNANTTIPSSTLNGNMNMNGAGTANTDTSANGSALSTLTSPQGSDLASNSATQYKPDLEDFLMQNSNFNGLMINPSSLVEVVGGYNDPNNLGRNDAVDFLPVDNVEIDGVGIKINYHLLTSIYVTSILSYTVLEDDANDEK
row,Sequence,PBM E-score
1,ACATCCGT,0.213
2,AATCCAGT,0.219
3,ACACACCC,0.117
4,AAATGCTC,0.0505
5,ATGATTCC,0.0894
6,ACCTGAAT,-0.104
7,CGCCCGGC,0.335
8,ATGGGTCA,-0.27
9,CAGTCCGA,0.366
10,ACTTCCGG,0.382
11,AAAGCCTG,-0.184
12,AAGGCCGA,0.435
13,CATCGGCA,0.266
14,CGGCCTTA,0.439
15,AGAGGAGA,-0.242
16,CACCGGGA,0.261
17,ATACCGTG,0.0634
18,CTTCTCCA,-0.301
19,ATTCTCCG,0.394
20,GCGGGAAC,0.212
21,CACGATAA,0.087
22,ACGCCGCC,0.256
23,CTCGCCGA,0.276
24,AGTGCACT,-0.0451
25,CCGATCCG,0.438

row,Sequence,PBM E-score
1,CTGAGTCC,-0.0126
2,CCTGGTCC,0.138
3,GCCGTCCA,0.0557
4,TCGGACAA,0.394
5,GTCGGAAA,0.361
6,ACCGGTAT,0.424
7,AACCAGCG,0.0362
8,GAGCGCAA,-0.175
9,GTTGCAAA,-0.0687
10,CAAGCCGG,0.292
11,AGAGTAGA,0.0496
12,GCTCCTAC,-0.0888
13,ATTCGGAG,0.299
14,AAATCCGG,0.475
15,CCGAATAC,0.365
16,ATACGTGC,0.0178
17,GGCGGAAA,0.29
18,ACAAGGGC,-0.112
19,CGCGTGGA,-0.079
20,AATATATC,0.26
21,CGGACAAA,0.405
22,GGGCACAA,-0.0367
23,TTGCAAAA,-0.00902
24,GATCCGAA,0.379
25,GGGAAACA,0.112

row,Sequence,PBM E-score
1,ATCACCGG,0.382
2,GCCCTGAA,0.0376
3,ACTAGTAC,-0.173
4,AACGCCCC,0.128
5,ACGGAAAG,0.232
6,TCACCGCA,0.0366
7,AGGTCCCA,-0.174
8,CATCGGAC,0.401
9,CTGGTTAC,-0.205
10,CCCGGAAG,0.358
11,CATCGGTC,0.278
12,ATTTCCCA,-0.131
13,CTCGGCGA,0.383
14,CTAACGGA,0.38
15,CGGTCCGA,0.435
16,AAAGCCCG,0.374
17,CTTCCGTA,0.262
18,ACCCGGGT,0.393
19,CGCCCGGA,0.4
20,CCGGGCCA,0.348
21,ACCGGAGA,0.43
22,AGGAGCTA,-0.192
23,CGCCGAAG,0.359
24,CGGAGCTA,0.443
25,ACTCGTCG,-0.172

row,Sequence,PBM E-score
1,AAAGACAC,-0.0224
2,AATCGCCT,0.0771
3,CACTGGAA,-0.275
4,CTCCGACC,0.359
5,GCGGAGTA,0.25
6,ATTTGGTC,0.141
7,AATGGGCG,-0.0792
8,CCTCTTTA,-0.303
9,AGTCCGCC,0.292
10,AGCGGAGA,0.276
11,ACTCGGCG,0.259
12,ACTTGGTG,-0.25
13,AAGGCCGT,0.212
14,GGGATTTA,0.327
15,AATCCATG,-0.036
16,CCGATAGA,0.405
17,AGGAGGCC,-0.254
18,GAGCGATC,0.0915
19,AGATTCGA,-0.117
20,ACCGTGAA,0.126
21,CTATCCGC,0.257
22,CCTGGTGC,-0.0907
23,GCATCGGC,0.225
24,AGACCTTA,-0.154
25,TACTGGGA,-0.0481

row,Sequence,PBM E-score
1,ATGTGGAC,-0.149
2,CCGGGACA,0.299
3,AGGACGAC,-0.143
4,ATGTACGA,0.105
5,CCCGTCCG,0.314
6,ATACCGCA,0.284
7,CCGGTATC,0.433
8,TATGGTCA,-0.303
9,CGGATAAG,0.31
10,ATGGCCGG,0.315
11,ATTTCCTG,-0.0599
12,ACCCCCAG,-0.25
13,GACACAGA,0.0169
14,GGGGAATA,0.107
15,ATAGCCGA,0.372
16,TACTCCGA,0.375
17,ACTTCGGG,0.247
18,ACTCCGGG,0.39
19,AATACCGT,0.252
20,ATGGAAAC,-0.0981
21,CGGGGACG,0.163
22,AGGAGAAG,-0.149
23,AATGCCGG,0.384
24,CGGAGCGC,0.258
25,GGATACAC,0.132

row,Sequence,PBM E-score
1,GATTCGGA,0.299
2,ATGCGGAA,0.24
3,CCAGGTTC,-0.153
4,CGATAAGA,0.291
5,AGCGGACT,0.287
6,AAACCCCA,-0.134
7,ACCGGATG,0.329
8,CGGAGGTA,0.443
9,ATGCGTAA,-0.0748
10,ACGTCCGG,0.411
11,CGCGATAA,0.115
12,ATTCGGGA,0.197
13,GGTTCGAA,0.00151
14,GTCCTACA,0.145
15,GTCTCGGA,0.358
16,CAGTAGGC,-0.174
17,ATTCCGCG,0.285
18,TTACCAAA,-0.0884
19,CGCTGGGA,0.0217
20,CCCGACCC,0.167
21,CTATTTCA,-0.0144
22,GACCCGTC,0.0739
23,ACGCCAAA,-0.08
24,GTTCGATA,0.0968
25,TCCGGACA,0.444

row,Sequence,PBM E-score
1,AATCTCCT,0.0543
2,GTCCGTGA,0.303
3,AAAGTCCT,0.157
4,GGCCGACA,0.383
5,ACCCCGAC,0.308
6,AGAAGGAG,-0.248
7,CGATTCAA,-0.0364
8,AGGATATA,0.0407
9,ACCCGAAT,0.314
10,CGGGCCCG,0.419
11,AAATCCGT,0.396
12,GAGCCGGA,0.379
13,CTCCTATA,-0.327
14,CGAACCAG,-0.00442
15,AACGGATA,0.398
16,GTACGGAA,0.28
17,ATCTACGG,0.299
18,ACGGCCCG,0.249
19,CCCGGTCA,0.262
20,GCGATACC,0.192
21,ATTTCCAA,0.0623
22,ATGGTCAA,-0.23
23,ATGTCCGC,0.374
24,AGGGCTTA,-0.203
25,ATTTTCCG,0.413

row,Sequence,PBM E-score
1,ACCGGAGC,0.409
2,ATCGCCGA,0.445
3,AGCGGACA,0.326
4,CGGTGATC,0.26
5,ATATCGTC,0.0615
6,GCCGGTAC,0.293
7,CCCGGAGG,0.285
8,ACGAGAAA,-0.00338
9,TCGACCAA,-0.331
10,AGCCGGGC,0.173
11,ACCCGGGA,0.328
12,CAGCCCTA,-0.0376
13,AACCCGGC,0.333
14,AATTACCG,0.374
15,GCCCGGGC,0.434
16,ACAGGCTG,-0.256
17,TGTCCTAA,-0.338
18,GAACGGAA,0.282
19,AATTGCAG,-0.0487
20,CCGGAGAC,0.373
21,CCGAAACG,0.377
22,CCGGGAGA,0.29
23,GACCGGGA,0.329
24,GGAGTTAC,0.393
25,GCTATAGC,0.0502

row,Sequence,PBM E-score
1,GAACTGCC,-0.0156
2,GACCGAGC,0.375
3,CAAGGGGA,-0.0784
4,AGGAGATC,-0.098
5,CGCGGACA,0.335
6,ATCTAAAT,0.149
7,ATACTGAG,-0.143
8,CGGACAAG,0.357
9,AGTCCGTA,0.269
10,AGTCGTAA,0.00615
11,ACCCGGCG,0.283
12,CGGCGCCA,0.246
13,CCAACTGA,-0.324
14,ACTGAAGG,-0.129
15,ACCGAAAA,0.26
16,GGGACTAA,0.0852
17,CCGGAATC,0.416
18,GCCGGGCC,0.221
19,CGGGTGAG,0.201
20,CGAGGGCA,-0.00305
21,GCTCGAGC,0.0114
